Source: PubChem
Sampled rows, rich in hits. Any-hit rate of the full collection: about 3.5%.
MITF primary: MITF inhibitors, primary screen, biochemical, AlphaScreen, human; Microphthalmia-associated transcription factor (Homo sapiens), O75030; AlphaScreen MITF homodimerization, bead proximity signal; inhibition, % at 2.6 µM; 650,000 compounds, 0.91% hits; AID 1259374, 2018; in the data active = inhibition above about 50%
Target sequence (O75030 whole entry, looked up): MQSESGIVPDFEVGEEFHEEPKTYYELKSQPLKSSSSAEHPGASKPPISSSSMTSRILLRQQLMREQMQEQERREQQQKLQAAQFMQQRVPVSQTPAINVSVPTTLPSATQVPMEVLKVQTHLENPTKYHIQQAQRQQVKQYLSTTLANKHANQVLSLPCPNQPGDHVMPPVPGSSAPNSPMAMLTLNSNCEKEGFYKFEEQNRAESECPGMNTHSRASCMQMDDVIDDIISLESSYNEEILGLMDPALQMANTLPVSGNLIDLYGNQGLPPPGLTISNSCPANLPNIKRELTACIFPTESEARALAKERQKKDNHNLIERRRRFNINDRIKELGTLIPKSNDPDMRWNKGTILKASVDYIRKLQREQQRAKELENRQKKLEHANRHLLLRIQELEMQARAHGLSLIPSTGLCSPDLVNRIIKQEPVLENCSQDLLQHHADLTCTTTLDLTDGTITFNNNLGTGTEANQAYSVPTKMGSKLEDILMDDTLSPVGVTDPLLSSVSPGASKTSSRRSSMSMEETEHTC
TEAD-YAP inh: TEAD-YAP interaction inhibition, primary screen, TEAD-YAP interaction inhibitor project, luminescence, HEK-TIYL cells; TEAD-Gal4/YAP UAS-luciferase luminescence; AID 1259422, 2018; 640,000 compounds, 1.4% hits; inhibition, % at 9.12 µM; in the data active = inhibition above about 32%
FBW7 activator: FBW7 E3 ligase activators, primary screen, biochemical, AlphaScreen, human. AID 1259310, 2017. AlphaScreen FBW7–phospho-cyclin E peptide binding, activator screen. normalized activity (activation), % at 26.1 µM. 650,000 compounds, 0.13% hits. F-box/WD repeat-containing protein 7 (Homo sapiens), Q969H0; in the data active = normalized activity above about 1.9%;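 note: purified mutant Fbw7 with reduced substrate affinity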
GPR151 ag: activators of human GPR151, primary screen, cell-based, PathHunter beta-arrestin, luminescence. G-protein coupled receptor 151 (Homo sapiens), Q8TDV0. PathHunter beta-arrestin GPR151 cells. activation, % at 11.2 µM. 650,000 compounds, 1% hits. AID 1508602, 2020; in the data active = activation above about 4.9%
Of the large screens only hits and unclear results are named; the others gave an inactive call; ! = not confirmed by another sample.

CN(Cc1ccccc1)C(=O)COc1ccc2ccccc2c1	none
Nc1ccc(-c2nc3ncc(Cl)cc3[nH]2)cc1	TEAD-YAP inh 35
O=C(NCCCn1ccnc1)c1csc2nc(-c3ccc(F)cc3)cn12	none
CC1=C/C(=C\c2c(O)n(Cc3ccco3)c(=S)[nH]c2=O)C(C)=N1	MITF primary 84
O=C(c1cccc(NS(=O)(=O)c2ccc(Cl)cc2)c1)N1CCN(c2ccccc2)CC1	none
COc1ccc(C2CC(=O)C3=C(C2)NC(C)=C(C(=O)OC(C)C)C3c2ccccc2F)cc1OC (stereo unspecified)	TEAD-YAP inh 43.3
CCOC(=O)c1c(/N=c2\oc3c(OC)cccc3cc2C(=O)Nc2cccc(C)c2)sc2c1CCCC2	none
COc1ccc(C2C(C#N)=C(N)N(c3cccc([N+](=O)[O-])c3)C3=C2C(=O)CC(C)(C)C3)cc1OC (stereo unspecified)	none
CC(=O)C1=C(c2ccc([N+](=O)[O-])cc2)N(C(C)=O)n2cnnc2S1	TEAD-YAP inh 32.1
CCOc1ccc(NC(=O)Cn2cc(C(=O)c3ccccc3)c(=O)c3cc(Cl)ccc32)cc1	FBW7 activator 2.7
CCCOCCOC(=O)c1[nH]c2c(c1C)C(=O)CC(c1ccc(OC)c(OC)c1)C2 (stereo unspecified)	none
CCCCN(CCCC)C(=O)C(NC(=O)c1ccccc1NC(=O)c1ccc(OC)cc1)C(C)C (stereo unspecified)	none
Cc1ccc(S(=O)(=O)N2CCN(c3ccc(C(N)=O)cc3[N+](=O)[O-])CC2)cc1	TEAD-YAP inh 37
Cc1cc2c(cc1C)C(c1ccccc1Cl)CC(=O)N2 (stereo unspecified)	none
O=C(O)c1ccc([C@@H]2Nc3ccc(F)cc3[C@@H]3C=CC[C@@H]32)cc1	MITF primary 65.5
Cc1cnc(C(=O)N2CCCC(c3nc(C)ncc3-c3ccncc3)C2)cn1 (stereo unspecified)	none
CCCN(CCC)CCCNC(=O)Cn1ncc2c1-c1cc(C)ccc1OC2	none
COc1cc2nc(Oc3ccccc3)nc(NCc3cccc(C(F)(F)F)c3)c2cc1OC	TEAD-YAP inh 47.4
Cc1cccc(-n2nc3c(c2NC(=O)CC(C)C)CSC3)c1C	none
Cc1ccsc1/C=C1\CCc2ccccc2C1=O	TEAD-YAP inh 68
COc1cccc(/C=N\Nc2ccccn2)c1O	MITF primary 61
Cc1cccc(NC(c2cccc(Cl)c2)c2ccc3cccnc3c2O)n1 (stereo unspecified)	TEAD-YAP inh 48
O=C1CN(Cc2cccs2)C(=S)N1c1ccc(Oc2ccccc2)cc1	none
FC(F)(F)c1cc(Nc2nccc(-c3cncc(N4CCOCC4)c3)n2)ccc1Cl	none
CCCCN(Cc1ccccc1)c1ncnc(N)c1[N+](=O)[O-]	none
CN1CCC(N2CCC(Oc3cccc(C(=O)NCCc4cnn(C)c4)c3)CC2)CC1	none
NC(=S)N/N=C/c1cccc(O)c1O	MITF primary 106
Fc1ccccc1N=c1oc2ccccc2cc1-c1nc2ccccc2[nH]1	TEAD-YAP inh 40
C[n+]1ccccc1NCCCN1CCOCC1	FBW7 activator 3.8
COc1ccc2c(c1)COC1(CCN(C(=O)NCc3cccc(F)c3)CC1)O2	none
COc1cccc(/C=C/C(=O)OCc2nnc(-c3ccc(Cl)cc3)o2)c1	none
COc1cccc(/C=N/Nc2cc(-n3cc(C)cn3)ncn2)c1O	MITF primary 73, TEAD-YAP inh 88
O=C(N/N=C/c1cc(Br)cc([N+](=O)[O-])c1O)c1cccc2ccccc12	none
Oc1cccc(Nc2nc(N3CCOCC3)c3ccccc3n2)c1	none
COc1ccc(-c2nc(-c3ccccc3)no2)cc1	TEAD-YAP inh 53
CNC(=O)c1ccccc1Nc1cc(Nc2ncccc2C)ncc1C(F)(F)F	TEAD-YAP inh 39.9
C=CCn1c(SCC(=O)OCC)nc2sc3c(c2c1=O)CCC(C(C)(C)C)C3 (stereo unspecified)	TEAD-YAP inh 38
Cc1oc2ccc(Cl)cc2[n+]1CCCS(=O)(=O)O	none
c1ccc(-n2cnc3c(NC4CC4)nc(Nc4cnccn4)nc32)cc1	TEAD-YAP inh 51
N#Cc1c(NC(=O)CSc2ncn[nH]2)sc2c1CCCC2	TEAD-YAP inh 49
CCOCCOC(=O)c1ccc(NC(=O)c2cc(OC)c(OC)c(OC)c2)cc1	none
O=C(CCl)NCCSc1ccc(Cl)cc1	TEAD-YAP inh 56.8
Nc1c(S(=O)(=O)O)cc2c3c(cccc13)C(=O)N(CCO)C2=O	MITF primary 71.7
COc1ccc(OC)c(/C=C2\SC(=Nc3ccc(O)cc3)NC2=O)c1	TEAD-YAP inh 54
COCCNc1ccnc2c(-c3cccc(N(C)C)c3)cnn12	none
O=c1cc2oc3cc(O)c(O)cc3c(-c3cccnc3)c-2cc1O	MITF primary 100.5
COCc1cc(C)c2c(N)c(C(=O)c3ccc(C)cc3C)sc2n1	FBW7 activator 3.7
COC(=O)c1cc(C(=O)NC2CCCC2)cc([N+](=O)[O-])c1	none
CC(=O)N1CCc2c(sc(NC(=O)CCc3ccccc3)c2C#N)C1	TEAD-YAP inh 54
c1cc(Nc2nc(NC3CC3)c3ncn(-c4ccsc4)c3n2)ncn1	FBW7 activator 7.4
Fc1cccc(Nc2nc(-c3ccccc3F)nc3ccccc23)c1	none
O=C(CC(NS(=O)(=O)c1ccc(Cl)cc1)c1ccco1)NCC1CCCO1 (stereo unspecified)	none
Oc1ccc(-c2csc3nc(-c4ccccc4)nn23)c(O)c1	TEAD-YAP inh 34
CCOc1ccc(/C=N/NC(=O)c2ccoc2C)cc1	TEAD-YAP inh 37.8
c1cnc(Nc2nc(NCCN3CCOCC3)c3ncn(-c4ccsc4)c3n2)cn1	TEAD-YAP inh 66
COc1ccc(C(=O)Nc2cc(C(=O)N3CCC(Cc4ccccc4)CC3)ccc2N2CC3CC(C2)c2cccc(=O)n2C3)cc1 (stereo unspecified)	none
O=[N+]([O-])c1ccc(CN2CCC(N3CCCCCC3)CC2)cc1	none
COc1ccc2c(c1)O/C(=C\c1ccc(OS(C)(=O)=O)c(OC)c1)C2=O	none
Cc1cc(OCC(=O)Nc2ccncc2)cc(C)c1Br	TEAD-YAP inh 33
COC(=O)c1cccc(-n2c(C)cc(/C=C(\C#N)C(=O)Nc3ccccc3)c2C)c1	TEAD-YAP inh 38.6
COc1ccc(S(=O)(=O)NCc2ccco2)cc1Br	none
COc1cccc(C2=NN3C(C2)c2cccc(OC)c2OC32CCCCC2)c1 (stereo unspecified)	TEAD-YAP inh 36
CCOc1ccccc1NC(=O)c1ccc(F)c(S(=O)(=O)NCc2ccccc2Cl)c1	none
